Screening results: PubChem, Johns Hopkins Ion Channel Center
The list is not random: actives were taken first. Their share in the collection is about 1.6%.
KCNQ2 enhance – KCNQ2 (rat) channel potentiation; O88943; CHO-K1 KCNQ2, FluxOR thallium flux fluorescence; active compounds read high; B-score at 10 µM; 310,000 compounds, 0.54% hits;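 active = fluorescence ratio B-score at least 3 SD of library B-scores, with initial fluorescence B-score within 3 of them, cut at about 5.3 in these data; same plate scores as AID 2156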;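 note: B-score of peak minus minimum over baseline fluorescence ratio after K+ and Tl+ stimulus; positive B-score means potentiation of KCNQ2 with more thallium influx and brighter signal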
Target sequence (O88943 whole entry, looked up): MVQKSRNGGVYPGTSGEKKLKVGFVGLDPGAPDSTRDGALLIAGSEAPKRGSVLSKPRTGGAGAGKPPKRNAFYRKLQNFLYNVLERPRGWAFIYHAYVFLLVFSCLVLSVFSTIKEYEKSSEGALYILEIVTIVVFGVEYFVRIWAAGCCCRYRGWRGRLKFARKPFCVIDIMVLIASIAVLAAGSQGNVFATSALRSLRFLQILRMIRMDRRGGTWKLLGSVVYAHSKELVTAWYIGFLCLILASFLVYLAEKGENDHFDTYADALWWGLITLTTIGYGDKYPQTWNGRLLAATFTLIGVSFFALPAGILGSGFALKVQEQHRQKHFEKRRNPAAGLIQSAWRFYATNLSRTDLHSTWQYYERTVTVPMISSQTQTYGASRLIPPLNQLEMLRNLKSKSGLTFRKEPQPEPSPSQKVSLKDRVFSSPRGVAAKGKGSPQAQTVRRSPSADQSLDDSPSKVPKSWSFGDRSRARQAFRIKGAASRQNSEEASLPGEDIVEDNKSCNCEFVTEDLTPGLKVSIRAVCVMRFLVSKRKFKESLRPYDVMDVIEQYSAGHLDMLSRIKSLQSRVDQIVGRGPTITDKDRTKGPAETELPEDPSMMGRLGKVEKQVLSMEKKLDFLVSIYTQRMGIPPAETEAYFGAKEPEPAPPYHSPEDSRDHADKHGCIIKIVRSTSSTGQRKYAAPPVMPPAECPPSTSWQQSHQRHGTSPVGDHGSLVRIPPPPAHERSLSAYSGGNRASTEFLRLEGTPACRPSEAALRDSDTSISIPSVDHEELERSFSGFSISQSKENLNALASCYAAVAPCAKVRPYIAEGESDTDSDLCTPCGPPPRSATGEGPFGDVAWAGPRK
KCNQ2 block – inhibitors of rat KCNQ2 potassium channel; AID 2156; O88943; B-score at 10 µM; CHO-K1 KCNQ2, FluxOR thallium flux, 20 min; active compounds read low; 310,000 compounds, 1.1% hits;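 active = fluorescence ratio B-score at most minus 3 library SDs, with starting brightness B-score within 2 library SDs, cut at about -5.5 in these data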
KCNQ2 block conf – rat KCNQ2 channel inhibition, confirmatory screen; shares compounds with KCNQ2 block; KCNQ2-expressing cells, thallium flux; active compounds read low; activity change, negative = inhibition, % at 10 µM; 1,000 compounds, 57% hits;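 note: 0% = vehicle wells and values are ratio percent relative to vehicle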
KCNQ1 spec – KCNQ2 inhibitor that also affects human KCNQ1 channel; AID 493026; KCNQ1-expressing cells, FluxOR thallium flux fluorescence; active compounds read low; 1,000 compounds, 15% hits; activity change, negative = inhibition, % at 10 µM; shares compounds with KCNQ2 block;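 active = activity change at least 3 SD of negative controls below their mean in both duplicate wells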;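 note: CHO cells stably transfected with KCNQ1 and depolarized by potassium stimulus; peak minus minimum fluorescence over baseline after thallium addition; 0% = vehicle negative control and -100% = blank without thallium stimulus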
CHO Tl ctr – KCNQ2 inhibitor counter-screen hit in parental CHO cells | shares compounds with KCNQ2 block | thallium flux counter-screen; active compounds read low | activity change, % at 10 µM | 1,000 compounds, 14% hits;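 note: 0% = vehicle negative controls with stimulus buffer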
KCNQ2 patch conf – rat KCNQ2 inhibition confirmed by electrophysiology; KCNQ2-expressing cells, automated patch clamp current; calls only at 10 µM; 550 compounds, 49% hits; shares compounds with KCNQ2 block
Starred values were filed as active, the others as inactive; i = inactive; nt = no result shown; + = active, no number. Unless noted, the rule behind the calls is not given here.

SMILES	KCNQ2 enhance	KCNQ2 block	KCNQ2 block conf	KCNQ1 spec	CHO Tl ctr	KCNQ2 patch conf
COc1ccc([C@H]2[C@H]3C=CC[C@@H](C)[C@@H]3C(=O)N2Cc2ccccc2)cc1Cl	nt	i	nt	nt	nt	nt
CCSc1nc2ccccc2c(=O)n1C1CCOC(C)(C)C1 (stereo not given)	nt	i	nt	nt	nt	nt
Cc1sc2nc(C(C)C)nc(SCC(=O)N3c4ccccc4CC3C)c2c1C (stereo not given)	2.4	i	nt	nt	nt	nt
CN1/C(=C\C(=O)Nc2cccc(Cl)c2)C(C)(C)c2ccccc21	-7.1	-7.1*	-20%*	i	i	i
Cc1ccccc1CC1(CO)CCCN(C(=O)CCC(=O)c2ccccc2)C1 (stereo not given)	-8.6	-8.6*	-30%*	i	i	+
COc1ccc(NC(=O)CSCC(=O)Oc2c(OC)cccc2OC)cc1	nt	i	nt	nt	nt	nt
Cc1ccc(C)c(C(=O)CCC(=O)O)c1	0.55	i	nt	nt	nt	nt
CC1CN(S(=O)(=O)c2cccc(C(=O)N(CCc3ccccc3)Cc3ccccc3)c2)CC(C)O1 (stereo not given)	-8.3	-8.3*	-32%*	-27%*	i	+
O=C(CSc1ccc(Cl)cc1)N1CCN(c2c(Cl)cccc2[N+](=O)[O-])CC1	-8.2	-8.2*	i	i	i	nt
CNS(=O)(=O)c1cc(C(=O)OCC(=O)NC2CCCc3ccccc32)ccc1Cl (stereo not given)	nt	i	nt	nt	nt	nt
Cc1c(NS(=O)(=O)c2cc(C(=O)NCc3ccco3)cc(Cl)c2Cl)c(=O)n(-c2ccccc2)n1C	nt	i	nt	nt	nt	nt
C=CC[n+]1c(/C=C2\C=Cc3cc(C)ccc3N2CC)ccc2ccccc21	-9.8	-9.8*	i	i	i	nt
CCN(CC)C(=O)C1(P(=O)(c2ccccc2)c2ccccc2)CCC1	nt	i	nt	nt	nt	nt
CCOC(=O)N1CCN(C(=O)c2cn(CC(C)C)c(=O)c3c2c2ccccc2n3C)CC1	nt	i	nt	nt	nt	nt
CC(C)c1ccc(NC2CCCN(C(=O)C3=NN(C)C(=O)CC3)C2)cc1 (stereo not given)	nt	i	nt	nt	nt	nt
c1ccc(CN(Cc2cccs2)C(c2cccs2)c2nnnn2C2CCCC2)cc1 (stereo not given)	-8.2	-8.2*	i	i	i	nt
Cc1sc2ncnc(SCC(=O)N3CCCCC3)c2c1C	2.5	i	nt	nt	nt	nt
O=C(CSC1=NCCN1)NC(c1ccccc1)c1ccccc1	-9.7	-9.7*	i	i	i	nt
CC1CN(c2ccccc2)CCN1C(=O)c1cc(COc2c(F)cccc2F)on1 (stereo not given)	1.3	i	nt	nt	nt	nt
O=C(Nc1nc2c(ccc3ccccc32)s1)c1cc([N+](=O)[O-])ccc1N1CCOCC1	-9.6	-9.6*	-25%*	i	i	i
COc1ccc(CN(C)C(=O)c2ccc(COc3ccccc3)cc2)c(OC)c1	nt	i	nt	nt	nt	nt
Cc1cc(C)c(C)c(S(=O)(=O)N[C@@H](C)C(=O)OCc2cc(=O)n3cc(Br)ccc3n2)c1C	0.49	i	nt	nt	nt	nt
Cc1cc(C)c(S(=O)(=O)N2CCCc3ccccc32)c(C)c1	nt	i	nt	nt	nt	nt
Cc1ccc(CCC(=O)Nc2ccccc2C(=O)O)o1	1.1	i	nt	nt	nt	nt
CN(C)c1ccnc(N(Cc2ccccc2)Cc2ccccc2)c1C#N	-7.2	-7.2*	i	i	i	nt
SMILES	KCNQ2 enhance	KCNQ2 block	KCNQ2 block conf	KCNQ1 spec	CHO Tl ctr	KCNQ2 patch conf
COc1cc(C(C2=C(O)CC(C)(C)CC2=O)C2C(=O)CC(C)(C)CC2=O)cc(OC)c1OC (stereo not given)	nt	i	nt	nt	nt	nt
COc1ccccc1OCC(=O)NC1CCCc2ccccc21 (stereo not given)	nt	i	nt	nt	nt	nt
CCN(CC)S(=O)(=O)c1ccc2c(c1)nc(SCC(=O)NCC1CCCO1)n2CC (stereo not given)	0.52	i	nt	nt	nt	nt
COc1cccc(N2CCN(C(=O)CN(c3cc(C)cc(C)c3)S(=O)(=O)c3c(C)noc3C)CC2)c1	nt	i	nt	nt	nt	nt
COc1ccc(C(=O)C(OC(=O)c2ccccc2)c2ccccc2)cc1 (stereo not given)	-7	-7*	i	i	i	nt
CCn1cnc2c1c(=O)n(Cc1csc(-c3ccccc3)n1)c(=O)n2Cc1ccccc1	-9.4	-9.4*	-16%*	i	i	i
Cc1ccccc1CC1(CO)CCCN(C(=O)c2cccc(Cl)c2)C1 (stereo not given)	-6.8	-6.8*	-27%*	i	i	i
COc1ccc(N2CCN(C(=O)CN(c3ccc(OC)cc3)S(=O)(=O)c3ccccc3)CC2)cc1	nt	i	nt	nt	nt	nt
O=C(c1ccc(-n2cccn2)cc1)N1CCc2ccccc2C1	nt	i	nt	nt	nt	nt
COc1cccc2c1CCc1c-2nc2ccccc2c1C(=O)O	0.66	i	nt	nt	nt	nt
O=[N+]([O-])c1cc([N+](=O)[O-])c2c(=Nc3ccccc3)n(-c3ccccc3)n(O)c2c1	-9.8	-9.8*	-34%*	-40%*	-28%*	+
